# From PubChem BioAssay (EPA / NIEHS)
# Records with an inconclusive call do not appear. Activity calls are given as the source filed them. How the source made its calls, unless noted: active means hit-call score of the fitted dose curve at least 0.9, where 1 is the maximum; inactive means score below 0.9.
# Assays:
# [1] = read-out: Monocyte Chemoattractant Protein-1 (MCP1), CCL2 (gene 6347); test: BSK_SAg_MCP1: BioMAP Diversity Plus: SAg Assay for Monocyte Chemoattractant Protein-1 (MCP1) Biomarker Activity (AID 2283090); settings: primary human HUVEC with PBMC; actives raise or lower the signal
# Summary of the method: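 Values derive from bidirectional fitting of ELISA-measured MCP1 against DMSO controls. Readings were taken 24 h after dosing human vascular endothelial cells co-cultured with peripheral blood mononuclear cells under superantigen stimulation.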
# [2] = read-out: E-selectin (Homo sapiens) (UniProt P16581); test: BSK_SAg_Eselectin: BioMAP Diversity Plus: SAg Assay for Eselectin Biomarker Activity (AID 2283091); settings: primary human HUVEC with PBMC; actives raise or lower the signal
# Summary of the method: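 Endpoint values derive from bidirectional fitting relative to DMSO, using ELISA-measured E-selectin in a human vascular co-culture (umbilical vein endothelium plus PBMC) sampled 24 h after dosing.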
# [3] = read-out: Monokine induced gamma interferon (MIG), CXCL9 (gene 4283); test: BSK_SAg_MIG: BioMAP Diversity Plus: SAg Assay for Monokine induced gamma interferon (MIG) Biomarker Activity (AID 2283092); settings: primary human HUVEC with PBMC; actives raise or lower the signal
# Summary of the method: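 Measures CXCL9 protein by ELISA in a human vascular primary-cell co-culture (umbilical vein endothelium with PBMC) 24 h after chemical addition. Activity is scored up or down from the DMSO control.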
# [4] = BSK_SAg_PBMCCytotoxicity: PBMC Cytotoxicity Assessment in the BioMAP Diversity Plus: SAg Assay (AID 2283093); settings: primary human HUVEC with PBMC;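 further: PBMC viability measured as Alamar Blue reduction fluorescence at 546/580 nm; fitted both ways against DMSO so a hit may be loss or gain of signal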;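 on AC50: PBMC superantigen activated with SEB plus TSST-1 one hour after compound addition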
# Summary of the method: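 Alamar Blue reduction (6 h, 546/580 nm) reports PBMC cytotoxicity after 90 h superantigen activation (SEB, TSST-1; 20 ng/mL final each) with 1 h compound pre-treatment. Gain or loss of signal fitted versus DMSO.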
# [5] = read-out: Interleukin-8 (IL8), CXCL8 (gene 3576); test: BSK_SAg_IL8: BioMAP Diversity Plus: SAg Assay for Interleukin-8 (IL8) Biomarker Activity (AID 2283094); settings: primary human HUVEC with PBMC; actives raise or lower the signal
# Summary of the method: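 HUVEC/PBMC co-culture, 24 h post-dose; IL-8 by ELISA. Gain or loss of signal fitted bidirectionally vs DMSO baseline.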
# [6] = BSK_SAg_Proliferation: Cell Proliferation Assessment in the BioMAP Diversity Plus: SAg Assay (AID 2283095); settings: primary human HUVEC with PBMC;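 further: relative cell number as total protein by SRB absorbance in sub-confluent culture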
# Summary of the method: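 HUVEC/PBMC co-culture, 96-well. TCA-fixed (10%), 0.1% SRB stain, A560 at 96 h. Protein content used as viability readout; bidirectional fitting vs DMSO control.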
# [7] = BSK_SAg_SRB: Viability Assessment in the BioMAP Diversity Plus: SAg Assay (AID 2283096); settings: primary human HUVEC with PBMC;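 further: cells read one day after compound addition; hits may be either gain or loss of signal compared with DMSO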
# Summary of the method: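 This overt-cytotoxicity endpoint quantifies protein in human endothelial/PBMC co-cultures at 24 h using SRB absorbance (560 nm) after trichloroacetic acid fixation. Values reflect signal change from the DMSO negative control, fitted bidirectionally.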
# [8] = biological target: human CYP19A1, CYP19A1 (gene 1588) (UniProt P11511); test: NVS_ADME_hCYP19A1: NovaScreen (NVS) CYP450-related Enzyme Activity (ADME) Assay for human CYP19A1 (AID 2283098; active means hit-call score of the fitted dose curve at least 0.9, where 1 is the maximum;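 on AC50: potency for inhibitors seen as loss of fluorescent enzyme signal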)
# Summary of the method: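 Compounds were first screened at 10 uM in duplicate against purified enzyme, with a fluorogenic substrate and fluorescence intensity detection after 0.5 h. Inhibition appears as reduced signal against acetonitrile control.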
# [9] = biological target: human CYP2A6, CYP2A6 (gene 1548) (UniProt P11509); test: NVS_ADME_hCYP2A6: NovaScreen (NVS) CYP450-related Enzyme Activity (ADME) Assay for human CYP2A6 (AID 2283099; active means hit-call score of the fitted dose curve at least 0.9, where 1 is the maximum)
# Description: NVS_ADME_hCYP2A6 is a biochemical, single-readout assay that uses extracted gene-proteins from insect cells in a cell-free assay. Measurements were taken 0.5 hour after chemical dosing in a 96-well plate.NVS_ADME_hCYP2A6 is one of one assay component(s) measured or calculated from the NVS_ADME_hCYP2A6 assay. It is designed to make measurements of enzyme activity, a form of enzyme reporter, as detected with fluorescence intensity signals by Fluorescence technology.Data from the assay component NVS_ADME_hCYP2A6 was analyzed into 1 assay endpoint. This assay endpoint, NVS_ADME_hCYP2A6, was analyzed in the positive analysis fitting direction relative to Acetonitrile as the negative control and baseline of activity. Using a type of enzyme reporter, loss-of-signal activity can be used to understand changes in the enzymatic activity as they relate to the gene CYP2A6. Furthermore, this assay endpoint can be referred to as a primary readout, because this assay has produced multiple assay endpoints where this one serves a enzymatic activity function. To generalize the intended target to other relatable targets, this assay endpoint is annotated to the cyp intended target family, where the subfamily is xenobiotic metabolism. […]
# [10] = biological target: human CYP2B6, CYP2B6 (gene 1555) (UniProt P20813); test: NVS_ADME_hCYP2B6: NovaScreen (NVS) CYP450-related Enzyme Activity (ADME) Assay for human CYP2B6 (AID 2283101; active means hit-call score of the fitted dose curve at least 0.9, where 1 is the maximum)
# Summary of the method: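 Recombinant protein, specific fluorescent substrate, read at 1 h post-dosing. Primary: single 10 uM, duplicate; follow-up: concentration series. Activity = signal loss vs acetonitrile baseline, with positive and negative controls on every plate.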
# Chain of human CYP19A1, CYP19A1 (gene 1588) (P11511 whole entry, looked up): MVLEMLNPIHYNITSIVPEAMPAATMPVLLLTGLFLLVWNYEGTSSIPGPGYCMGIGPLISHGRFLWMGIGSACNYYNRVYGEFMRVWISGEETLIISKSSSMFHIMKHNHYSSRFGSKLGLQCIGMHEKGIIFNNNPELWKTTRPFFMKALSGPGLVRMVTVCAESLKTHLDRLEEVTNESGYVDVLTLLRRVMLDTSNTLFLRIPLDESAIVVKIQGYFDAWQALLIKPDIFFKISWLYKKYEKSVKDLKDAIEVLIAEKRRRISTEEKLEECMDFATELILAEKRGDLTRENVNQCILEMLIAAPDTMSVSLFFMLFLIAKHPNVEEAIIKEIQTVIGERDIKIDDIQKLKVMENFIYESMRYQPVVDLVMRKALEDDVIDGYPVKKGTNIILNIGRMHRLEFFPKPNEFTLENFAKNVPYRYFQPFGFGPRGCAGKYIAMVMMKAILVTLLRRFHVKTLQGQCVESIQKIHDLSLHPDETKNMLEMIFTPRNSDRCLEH
# Chain of E-selectin (Homo sapiens) (P16581 whole entry, looked up): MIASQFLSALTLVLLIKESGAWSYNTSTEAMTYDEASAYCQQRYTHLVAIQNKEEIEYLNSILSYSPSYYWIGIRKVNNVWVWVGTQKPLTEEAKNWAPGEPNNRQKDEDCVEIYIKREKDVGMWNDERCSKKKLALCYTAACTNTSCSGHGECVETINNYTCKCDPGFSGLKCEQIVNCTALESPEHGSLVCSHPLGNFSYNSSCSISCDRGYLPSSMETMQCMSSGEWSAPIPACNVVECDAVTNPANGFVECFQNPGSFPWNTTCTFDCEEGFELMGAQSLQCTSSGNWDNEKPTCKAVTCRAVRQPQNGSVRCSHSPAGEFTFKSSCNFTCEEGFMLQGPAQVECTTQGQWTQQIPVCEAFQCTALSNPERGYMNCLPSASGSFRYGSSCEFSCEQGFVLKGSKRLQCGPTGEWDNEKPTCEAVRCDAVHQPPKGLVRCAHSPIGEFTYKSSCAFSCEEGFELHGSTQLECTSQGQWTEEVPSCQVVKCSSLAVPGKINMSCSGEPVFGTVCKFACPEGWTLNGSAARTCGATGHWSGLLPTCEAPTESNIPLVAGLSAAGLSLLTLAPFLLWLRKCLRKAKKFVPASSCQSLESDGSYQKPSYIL
# Chain of human CYP2A6, CYP2A6 (gene 1548) (P11509 whole entry, looked up): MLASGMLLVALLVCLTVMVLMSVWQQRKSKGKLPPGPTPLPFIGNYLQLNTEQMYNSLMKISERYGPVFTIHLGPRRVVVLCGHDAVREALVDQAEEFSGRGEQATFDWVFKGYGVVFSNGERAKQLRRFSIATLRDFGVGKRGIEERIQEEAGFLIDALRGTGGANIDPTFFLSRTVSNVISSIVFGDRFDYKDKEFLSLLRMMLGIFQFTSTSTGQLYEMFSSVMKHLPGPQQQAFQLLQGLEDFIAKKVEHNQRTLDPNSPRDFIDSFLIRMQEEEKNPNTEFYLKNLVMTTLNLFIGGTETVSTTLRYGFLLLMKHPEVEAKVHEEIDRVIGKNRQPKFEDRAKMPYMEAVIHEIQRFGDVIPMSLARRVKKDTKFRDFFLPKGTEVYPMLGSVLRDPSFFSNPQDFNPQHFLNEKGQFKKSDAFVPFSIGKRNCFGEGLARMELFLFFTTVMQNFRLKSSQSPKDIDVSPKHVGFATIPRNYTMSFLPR
# Chain of human CYP2B6, CYP2B6 (gene 1555) (P20813 whole entry, looked up): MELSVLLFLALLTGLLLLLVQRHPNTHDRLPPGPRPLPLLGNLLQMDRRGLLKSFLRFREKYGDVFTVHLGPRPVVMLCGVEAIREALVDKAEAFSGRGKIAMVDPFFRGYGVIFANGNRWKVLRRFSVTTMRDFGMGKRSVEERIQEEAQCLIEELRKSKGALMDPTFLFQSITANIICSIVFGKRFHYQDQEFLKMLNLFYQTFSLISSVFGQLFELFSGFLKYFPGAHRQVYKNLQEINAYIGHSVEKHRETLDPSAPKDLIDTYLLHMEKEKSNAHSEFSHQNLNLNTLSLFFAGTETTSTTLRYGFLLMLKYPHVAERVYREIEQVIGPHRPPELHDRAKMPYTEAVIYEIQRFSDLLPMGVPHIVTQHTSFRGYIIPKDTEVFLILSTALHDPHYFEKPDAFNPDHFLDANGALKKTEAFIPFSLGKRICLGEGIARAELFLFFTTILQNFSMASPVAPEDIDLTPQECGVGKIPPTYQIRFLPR
compound,measurement,setting,value
C=C(C)C(=O)OCCCCCCCCCCCC,outcome,[1],inactive
same,outcome,[2],inactive
same,outcome,[3],inactive
same,outcome,[4],inactive
same,outcome,[5],inactive
same,outcome,[6],inactive
same,outcome,[7],inactive
CCC1(C)C(=O)N(Cl)C(=O)N1Cl (stereo not given),outcome,[1],inactive
same,outcome,[2],inactive
same,outcome,[3],inactive
same,outcome,[4],inactive
same,outcome,[5],inactive
same,outcome,[6],inactive
same,outcome,[7],inactive
CCCCC(CC)COS(=O)(=O)O (stereo not given),outcome,[8],inactive
CCOC(=O)C1=NN(c2ccc(Cl)cc2Cl)C(C)(C(=O)OCC)C1 (stereo not given),outcome,[1],inactive
same,outcome,[2],inactive
same,outcome,[3],inactive
same,outcome,[4],inactive
same,outcome,[5],inactive
same,outcome,[6],inactive
same,outcome,[7],inactive
CC(c1cc(C(C)(C)C)cc(C(C)(C)C)c1O)c1cc(C(C)(C)C)cc(C(C)(C)C)c1O,outcome,[1],inactive
same,outcome,[2],inactive
same,outcome,[3],inactive
same,outcome,[4],inactive
same,outcome,[5],inactive
same,AC50,[6],5.29 µM (active)
same,outcome,[7],inactive
Cc1ccc([N+](=O)[O-])cc1N,outcome,[1],inactive
same,AC50,[2],5.91 µM (active)
same,outcome,[3],inactive
same,outcome,[4],inactive
same,outcome,[5],inactive
same,outcome,[6],inactive
same,outcome,[7],inactive
same,AC50,[9],10 µM (active)
same,AC50,[10],2.51 µM (active)
CC(C)C(=O)OCCc1ccccc1,outcome,[1],inactive
same,outcome,[2],inactive
same,outcome,[3],inactive
same,outcome,[4],inactive
same,outcome,[5],inactive
same,outcome,[6],inactive
same,outcome,[7],inactive
Oc1ccccc1Cc1ccccc1O,outcome,[1],inactive
same,outcome,[2],inactive
same,outcome,[3],inactive
same,outcome,[4],inactive
same,outcome,[5],inactive
same,outcome,[6],inactive
same,outcome,[7],inactive
O=C(OCc1ccccc1)c1ccc(O)cc1,AC50,[8],4.08 µM (active)
CC1=CC=C(C(C)C)CC1,outcome,[1],inactive
same,outcome,[2],inactive
same,outcome,[3],inactive
same,outcome,[4],inactive
same,outcome,[5],inactive
same,outcome,[6],inactive
same,outcome,[7],inactive
C1CNCCN1,outcome,[1],inactive
same,outcome,[2],inactive
same,outcome,[3],inactive
same,outcome,[4],inactive
same,outcome,[5],inactive
same,outcome,[6],inactive
same,outcome,[7],inactive
CCCCC1C(=O)N(c2ccccc2)N(c2ccccc2)C1=O,outcome,[1],inactive
same,outcome,[2],inactive
same,outcome,[3],inactive
same,outcome,[4],inactive
same,outcome,[5],inactive
same,outcome,[6],inactive
same,outcome,[7],inactive
Fc1ccc(Br)cc1,outcome,[1],inactive
same,outcome,[2],inactive
same,outcome,[3],inactive
same,outcome,[4],inactive
same,outcome,[5],inactive
same,outcome,[6],inactive
same,outcome,[7],inactive
Nc1cccc(N)n1,outcome,[1],inactive
same,outcome,[2],inactive
same,outcome,[3],inactive
same,outcome,[4],inactive
same,outcome,[5],inactive
same,outcome,[6],inactive
same,outcome,[7],inactive
CCCCCC1=CCCC1=O,outcome,[1],inactive
same,outcome,[2],inactive
same,outcome,[3],inactive
same,outcome,[4],inactive
same,outcome,[5],inactive
same,outcome,[6],inactive
same,outcome,[7],inactive
CCCCCCCO,outcome,[1],inactive
same,outcome,[2],inactive
same,outcome,[3],inactive
same,outcome,[4],inactive
same,outcome,[5],inactive
same,outcome,[6],inactive
same,outcome,[7],inactive
COC(OC)(C(=O)c1ccccc1)c1ccccc1,outcome,[1],inactive
same,outcome,[2],inactive
same,outcome,[3],inactive
same,outcome,[4],inactive
same,outcome,[5],inactive
same,outcome,[6],inactive
same,outcome,[7],inactive
O=C1CCCCCCCCCCC1,outcome,[1],inactive
same,outcome,[2],inactive
same,outcome,[3],inactive
same,outcome,[4],inactive
same,outcome,[5],inactive
same,outcome,[6],inactive
same,outcome,[7],inactive
CC=C(C)C(C)=O,outcome,[1],inactive
same,outcome,[2],inactive
same,outcome,[3],inactive
same,outcome,[4],inactive
same,outcome,[5],inactive
same,outcome,[6],inactive
same,outcome,[7],inactive
C=CC(=O)OCCCCCCOC(=O)C=C,AC50,[1],11 µM (active)
same,AC50,[2],5.55 µM (active)
same,AC50,[3],7.05 µM (active)
same,AC50,[4],3.97 µM (active)
same,AC50,[5],0.714 µM (active)
same,AC50,[6],0.89 µM (active)
same,AC50,[7],20 µM (active)
CC(C)CCCCCOC(=O)CS,outcome,[1],inactive
same,outcome,[2],inactive
same,outcome,[3],inactive
same,outcome,[4],inactive
same,outcome,[5],inactive
same,outcome,[6],inactive
same,outcome,[7],inactive
CCOC(=O)/C=C\C(=O)OCC,outcome,[1],inactive
same,AC50,[2],20 µM (active)
same,outcome,[3],inactive
same,outcome,[4],inactive
same,outcome,[5],inactive
same,outcome,[6],inactive
same,outcome,[7],inactive
CCCCCCCCCCCC(=O)N(C)CC(=O)O,outcome,[1],inactive
same,outcome,[2],inactive
same,outcome,[3],inactive
same,outcome,[4],inactive
same,outcome,[5],inactive
same,outcome,[6],inactive
same,outcome,[7],inactive
Cc1ccc(C)c(OCCCC(C)(C)C(=O)O)c1,AC50,[8],15.6 µM (active)
COc1ccc(C(=O)c2ccccc2)c(O)c1,outcome,[1],inactive
same,outcome,[2],inactive
same,outcome,[3],inactive
same,outcome,[4],inactive
same,outcome,[5],inactive
same,outcome,[6],inactive
same,outcome,[7],inactive
CCN1CN(CC)CN(CC)C1,outcome,[1],inactive
same,outcome,[2],inactive
same,outcome,[3],inactive
same,outcome,[4],inactive
same,outcome,[5],inactive
same,AC50,[6],36.3 µM (active)
same,outcome,[7],inactive
CCCC(C)C(=O)OCC (stereo not given),outcome,[1],inactive
same,outcome,[2],inactive
same,outcome,[3],inactive
same,outcome,[4],inactive
same,outcome,[5],inactive
same,outcome,[6],inactive
same,outcome,[7],inactive
O=C(Cl)c1c(Cl)c(Cl)c(C(=O)Cl)c(Cl)c1Cl,outcome,[1],inactive
same,outcome,[2],inactive
same,outcome,[3],inactive
same,outcome,[4],inactive
same,outcome,[5],inactive
same,outcome,[6],inactive
same,outcome,[7],inactive
CC/C=C\C/C=C\C/C=C\CCCCCCCC(=O)OC,AC50,[1],33.8 µM (active)
same,AC50,[2],13 µM (active)
same,AC50,[3],37.2 µM (active)
same,AC50,[4],20 µM (active)
same,AC50,[5],20 µM (active)
same,AC50,[6],6.5 µM (active)
same,AC50,[7],29 µM (active)
Clc1cc(Cl)c(Cl)c(Cl)c1Cl,outcome,[1],inactive
same,outcome,[2],inactive
same,outcome,[3],inactive
same,outcome,[4],inactive
same,outcome,[5],inactive
same,outcome,[6],inactive
same,outcome,[7],inactive
O=C(O)c1ccc2c(c1)C(=O)OC2=O,outcome,[8],inactive
CCCC(CC)c1ccccc1 (stereo not given),AC50,[8],10.4 µM (active)
CC=C(C)C=CC=C(C)C,AC50,[1],2.58 µM (active)
same,AC50,[2],23.4 µM (active)
same,outcome,[3],inactive
same,outcome,[4],inactive
same,AC50,[5],6.5 µM (active)
same,AC50,[6],26.5 µM (active)
same,outcome,[7],inactive
CCCCCCCCC(CO)CCCCCC (stereo not given),outcome,[1],inactive
same,outcome,[2],inactive
same,outcome,[3],inactive
same,outcome,[4],inactive
same,outcome,[5],inactive
same,outcome,[6],inactive
same,outcome,[7],inactive
